# Screening results (PubChem)
# Gli-Sufu antag: blocks Gli-Sufu signaling in a luciferase reporter. Sufu-KO-LIGHT fibroblasts, Gli luciferase reporter luminescence. inhibition, % at 5 µM. hit rate 0.74% among 340,000. AID 588413;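 active = inhibition above about 55%, limit read from the data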
# NR2F2 inh: NR2F2 (human) inhibition, primary screen | hit rate 0.7% among 370,000 | HEK293T NGFI-A luciferase reporter, luminescence | inhibition, % at 8.6 µM | P24468;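 active = inhibition above a per-plate cutoff, mean inhibition of test wells between control levels plus 3 SD, cut at about 38% in these data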;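 note: cells cotransfected with COUP-TFII expression vector driving the NGFI-A reporter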
# Target sequence (P24468 whole entry, looked up): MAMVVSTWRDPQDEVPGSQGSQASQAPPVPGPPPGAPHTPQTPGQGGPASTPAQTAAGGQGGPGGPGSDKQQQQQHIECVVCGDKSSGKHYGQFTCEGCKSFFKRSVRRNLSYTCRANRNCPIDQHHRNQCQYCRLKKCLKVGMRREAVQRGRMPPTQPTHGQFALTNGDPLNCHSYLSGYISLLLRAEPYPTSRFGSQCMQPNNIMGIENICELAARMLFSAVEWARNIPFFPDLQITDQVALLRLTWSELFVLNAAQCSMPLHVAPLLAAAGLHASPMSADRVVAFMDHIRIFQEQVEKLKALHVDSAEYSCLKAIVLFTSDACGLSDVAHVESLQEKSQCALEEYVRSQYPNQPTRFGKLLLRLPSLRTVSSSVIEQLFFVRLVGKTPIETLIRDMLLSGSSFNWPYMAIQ
# SRC1 inh: human NCOA1 inhibition; HEK293 GAL4-SRC1 luciferase reporter, luminescence; inhibition, % at 3.6 µM; hit rate 0.12% among 360,000;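 active = inhibition above the campaign mean plus 3 SD, with each screening campaign given its own cutoff, cut at about 60% in these data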
# NCOA2 inhibitor: human SRC2 (NCOA2) inhibition. inhibition, % at 9 µM. HEK293 GAL4-SRC2 luciferase reporter, luminescence. hit rate 0.17% among 370,000. AID 651957;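 active = inhibition above the mean inhibition of all tested compounds plus 3 SD, set per campaign, cut at about 52% in these data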
# NCOA3 inh: inhibits human SRC3 coactivator; HEK293 GAL4-SRC3 luciferase reporter, luminescence; inhibition, % at 3.6 µM; hit rate 0.17% among 360,000; AID 588352;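 active = inhibition above a per-campaign cutoff, the mean of all compounds plus 3 SD, cut at about 60% in these data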;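 note: higher means less SRC3-driven luciferase light from the GAL4 reporter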
# NR5A2 inv ag: inverse agonists of human LRH-1 (NR5A2); inhibition, % at 3.6 µM; hit rate 0.13% among 360,000; O00482; HEK293T StAR-luciferase reporter, LRH-1 transfected, 24 h;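 active = inhibition above the mean inhibition of all tested compounds plus 3 SD, cut at about 73% in these data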
# Gli-Sufu confirm: Gli-SUFU antagonism confirmation, single concentration. inhibition, % at 5 µM. Sufu-KO-LIGHT cells, Gli luciferase reporter, luminescence. shares compounds with Gli-Sufu antag. hit rate 40% among 2,500. AID 602428;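 active = mean inhibition at 5 µM reaching about 45%, limit read from the data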
# SufuKO cytotox: counter-screen for Gli-SUFU antagonists: cytotoxicity; hit rate 32% among 2,500; AID 651994; shares compounds with Gli-Sufu antag; Sufu-KO-LIGHT cells cytotoxicity, ATP luminescence; cytotoxicity, % at 5 µM;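 active = mean cytotoxicity at 5 µM above about 25%, limit read from the data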;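 note: cells exposed to compound overnight for roughly 16 to 18 hours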
# Wnt3a cs: Wnt3a reporter inhibition counter-screen. Wnt-LIGHT cells, Wnt3a-driven luciferase reporter, luminescence. AID 651995. hit rate 20% among 2,500. inhibition, % at 6.25 µM. shares compounds with Gli-Sufu antag;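 active = mean inhibition above about 25%, limit read from the data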
# A number is an active result; n = inactive; x = not tested or not shown. The list is not random: actives were taken first. Their share in the collection is about 1.2%.
SMILES,Gli-Sufu antag,NR2F2 inh,SRC1 inh,NCOA2 inhibitor,NCOA3 inh,NR5A2 inv ag,Gli-Sufu confirm,SufuKO cytotox,Wnt3a cs
COC(=O)[C@H]1C[C@@]2(Oc3ccc(Br)cc3)c3ccccc3N(C(=O)OC(C)(C)C)[C@H]2N1C(=O)OC(C)(C)C,x,n,x,n,x,x,x,x,x
C[C@H](CO)N1C[C@H](C)[C@@H](CN(C)S(=O)(=O)c2ccc(Cl)cc2)Oc2ccc(NS(=O)(=O)c3ccccc3)cc2CC1=O,58,n,n,n,n,n,n,n,n
CCOc1ccc(N(C)C(=O)CCc2nnc3ccc(N4CCCCC4)nn23)cc1,59,n,n,n,n,n,n,n,n
C=CCN1[C@@H](CC(C)C)COc2cccc(NCCCN3CCOCC3)c2S1(=O)=O,x,n,x,n,x,x,x,x,x
Cc1ccc(S(=O)(=O)Nc2ccc3nc(C)sc3c2)cc1,n,x,n,x,n,n,x,x,x
CN1CCN(c2ccccc2/C=N/NC(=O)c2cccnc2)CC1,66.0,n,n,n,n,n,n,n,n
C[C@@H]1CN([C@@H](C)CO)C(=O)CCCn2cc(nn2)CO[C@H]1CN(C)C(=O)Nc1ccc2c(c1)OCCO2,x,n,x,n,x,x,x,x,x
Cc1ccc(NC(=S)Nc2cc(C(=O)O)ccc2N2CC3CC(C2)c2cccc(=O)n2C3)cc1C (stereo not drawn),79,n,n,n,n,n,n,n,n
CCCCCCCCOC(=O)C[N+](C)(C)C/C=C(/C)Cl,n,n,n,n,n,n,x,x,x
Cc1cc(C)n2nc(SCC3COc4ccccc4O3)nc2n1 (stereo not drawn),99,n,n,n,n,n,n,n,n
CCCNC(=O)c1ccc(N2CCC3(CC2)CC(c2ccccc2)=NO3)c(NC(=O)c2cccc(C)c2)c1,n,n,n,n,n,n,n,n,n
COC(=O)[C@]12C[C@H](CC(=O)NCCc3ccccc3OC)C(=O)N(Cc3ccco3)C1=C[C@H](C1CCCC1)O[C@@H]2C,x,n,x,n,x,x,x,x,x
CCCCNC(=O)c1cn(CC)c2ccc(S(=O)(=O)N3CCCCCC3)cc2c1=O,n,n,n,n,n,n,n,40,n
CC1(c2nnnn2-c2ccc(F)cc2)CCCC(=O)N1CCc1c[nH]c2ccccc12 (stereo not drawn),x,n,x,n,x,x,x,x,x
O=C(CSc1ncccc1-c1nc2ccccc2[nH]1)NCc1ccco1,58,n,n,n,n,n,n,27,n
COc1cccc(OC)c1NC(=O)Cc1nn(C)c(=O)c2ccccc12,n,n,n,n,n,n,x,x,x
CCOc1ccc(C=Nn2c(-c3cccc(OC(C)C)c3)n[nH]c2=S)cc1,x,n,x,n,x,x,x,x,x
Cc1cccc(Cl)c1NC(=O)N(C)c1ccccc1,x,n,x,n,x,x,x,x,x
Cc1ccccc1N(C)C(=O)Cn1nnc(-c2ccccc2F)n1,x,n,x,n,x,x,x,x,x
COc1ccc(CN(C)C(=O)CCc2ccc(S(=O)(=O)N3CCCCCC3)cc2)c(OC)c1,n,n,n,n,n,n,x,x,x
O=C(Cn1nnc(-c2ccccc2)n1)c1ccccc1,57,n,n,n,n,n,n,n,n
Nc1ncnc2nc(SCc3ccc(Cl)cc3Cl)[nH]c12,n,n,n,n,n,n,x,x,x
O=C(C1=C[C@@H](c2coc3ccccc3c2=O)C[C@@H](OCc2ccc(CO)cc2)O1)N1CCN(Cc2ccc3c(c2)OCO3)CC1,n,n,n,n,n,n,x,x,x
CN1C2=N[C@H](c3ccccc3)CC(=O)N2/C(=C\c2ccccc2)C1Cc1ccccc1 (stereo partly drawn),x,n,x,n,x,x,x,x,x
CCOC(=O)C1(Cc2cccc(OC)c2)CCN(C/C=C/c2ccccc2)CC1,n,n,n,n,n,n,x,x,x
SMILES,Gli-Sufu antag,NR2F2 inh,SRC1 inh,NCOA2 inhibitor,NCOA3 inh,NR5A2 inv ag,Gli-Sufu confirm,SufuKO cytotox,Wnt3a cs
CC(C)(C)c1ccc(-n2ncc3c2CCCC3NC(=O)c2ccncc2)cc1 (stereo not drawn),n,n,n,n,n,n,n,n,n
Cc1cc2c(nc1C)CCCN2S(=O)(=O)c1cccs1,x,n,x,n,x,x,x,x,x
Cc1ccc(C(=O)NC(=S)/C=C2\N(C)c3ccccc3C2(C)C)cc1,77,n,n,n,n,n,n,n,n
O=C(Cc1c(F)cccc1Cl)OCC(=O)c1ccc[nH]1,56,n,n,n,n,n,n,n,n
COCCN(Cc1ccc(C)cc1)C(=O)[C@H]1O[C@@H](n2cnc(C(N)=O)n2)[C@H](O)[C@@H]1O,x,n,x,n,x,x,x,x,x
C[C@H](CO)N1C[C@H](C)[C@@H](CN(C)S(=O)(=O)c2cn(C)cn2)Oc2ccc(NC(=O)Nc3ccccc3)cc2C1=O,96,n,n,n,n,n,n,n,n
COc1ccc(Cl)cc1C(=O)Nc1ccccc1N1CCN(C(=O)C(C)C)CC1,n,n,n,n,n,n,n,34,n
Cc1ccc(S(=O)(=O)NCCOc2nc(N(C)C)nc(N3CCOCC3)n2)cc1,95,n,n,n,n,n,n,n,n
COC(=O)C1=C(C)N(C)C(=NCc2ccccc2)NC1c1cccc(Cl)c1 (stereo not drawn),x,n,x,n,x,x,x,x,x
Cc1c(Cl)cccc1NC(=O)CCCn1nc([N+](=O)[O-])cc1C,n,n,n,n,n,n,x,x,x
Fc1ccccc1Cn1ccc2ccc(-c3ccc4ccn(Cc5ccccc5F)c4c3)cc21,x,n,x,n,x,x,x,x,x
CCOc1cccc(/C=N/NC(=O)c2cccnc2)c1O,58.6,n,n,n,n,n,n,n,33.0
COc1ccc(CNCC(O)(c2ccccc2)c2ccccc2)cc1OC,n,n,n,n,n,n,n,n,n
COc1ccc(CNC(=O)O[C@H]2CC[C@@]34CCCN3C(=O)CCC[C@H]4[C@H]2C)cc1OC,x,n,x,x,x,x,x,x,x
CCOC(=O)C1=CCN(S(=O)(=O)c2ccccc2F)C1c1ccc(Br)cc1 (stereo not drawn),x,n,x,n,x,x,x,x,x
CN(C)c1ccc(C(=O)N2CCNC(=O)C2CC(=O)Nc2ccc(F)cc2)cc1 (stereo not drawn),95,n,n,n,n,n,n,n,n
CC(NC(=O)c1cccc(S(=O)(=O)N2CCN(C)CC2)c1)C1CC2CCC1C2 (stereo not drawn),58,n,n,n,n,n,n,n,n
C=COC(=O)NC1CCc2cc(OC)c(OC)c(OC)c2-c2ccc(SC)c(=O)cc21 (stereo not drawn),66,n,n,n,n,n,64,63,40
CCN(CC)C(=O)CC[C@@H]1CC[C@]2(CCCN(Cc3ccccn3)C2)O1,x,n,x,n,x,x,x,x,x
COc1ccccc1N1CCN(c2ncc(C(=O)N3CCN(c4cccc(Cl)c4)CC3)c3ccccc23)CC1,61,n,n,n,n,n,67,n,n
